From PubChem
Rows were chosen to be rich in hits. Some 2.3% of all compounds tested hit in one or more screens of this group.
TWEAK Fn14 block = inhibitors of TWEAK-Fn14 signaling, primary screen, luciferase reporter cells, uHTS; AID 1159606, 2016; inhibition, % at 10 µM; 2% of 360,000 active; TWEAK-stimulated Fn14 reporter cells, luciferase luminescence, 8 h; in the data active = inhibition above about 50%
KKLEB tox = cytotoxicity in KKLEB CF airway cells, primary screen, cytotoxicity control for CF NF-kB inhibitor project, cell-based, uHTS, fluorescence assay plates | activity change (cytotoxicity), % at 5 µM | 0.36% of 360,000 active | KKLEB CF airway cells viability, ATPlite luminescence, overnight; stronger effect = lower value; cells stimulated with P. aeruginosa culture filtrate;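 active = corrected activity change at or below -50% at 5 µM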
hiPSC survival = enhancers of single-cell hiPSC survival, primary screen, ATPlite luminescence; 100% = ROCK inhibitor wells, 0% = DMSO; survival enhancement, % at 20 µM; 0.044% of 360,000 active; AID 602274, 2012; in the data active = survival enhancement above about 18%;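 note: cells exposed to compounds for 16 hours before the ATP read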
HIF-2a inh = HIF-2a reporter inhibitors, primary screen, luminescence, 786-0 RCC cells. 786-0 RCC cells HIF-2a reporter, luciferase luminescence, overnight. inhibition, % at 18.8 µM. 0.72% of 360,000 active;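 active = inhibition of the luminescence signal of 40% or more relative to plate controls, in a single-dose primary screen at 18.75 µM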
LGR2 antag = inhibitors of bursicon-induced LGR2 CRE-luciferase signal, primary screen, cell-based, HEK293, CRE-luciferase reporter, bursicon stimulation. inhibition, % at 9.99 µM. bursicon-stimulated, 4 h. 0.35% of 380,000 active;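 active = drop in luminescence signal, shown as inhibition above about 50% in the replicate tests, limit read from the data, passing the limit was not always enough; inconclusive = probably only some replicates passing the limit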;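 note: agonist challenge used bursicon conditioned medium at about half maximal strength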
CF NFkB inh = inhibitors of PAF-induced NF-kB signaling, primary screen, cell-based, GFP fluorescence, uHTS | KKLEB NF-kB-GFP reporter, GFP fluorescence overnight | inhibition, % at 5 µM | 0.86% of 360,000 active;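 active = at least 50% inhibition at 5 µM, scaled per plate between neutral and stimulator controls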;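 note: PAF is a Pseudomonas aeruginosa culture filtrate used as stimulus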
Hits are given with their value; i = inactive; ? = inconclusive; nt = no result given.

SMILES	TWEAK Fn14 block	KKLEB tox	hiPSC survival	HIF-2a inh	LGR2 antag	CF NFkB inh
Oc1c(N=Nc2nn[nH]n2)ccc2ccccc12	52	i	i	i	i	i
O=[N+]([O-])/C=C\c1ccc(N2CCOCC2)cc1	53	i	i	55	?	i
CCN(CC)CCNc1ncnc2c1sc1nc(N3CCOCC3)c3c(c12)CC(C)(C)SC3	i	i	i	i	nt	i
CCOCCCNC(=O)c1ccc(Cn2c(=S)[nH]c3c([nH]c4ccc(OC)cc43)c2=O)cc1	i	i	i	i	i	i
COc1ccc(NC(=O)c2ccc(S(=O)(=O)N(C)c3ccccc3)cc2)cc1S(=O)(=O)N1CCOCC1	i	i	i	i	i	i
COc1ccc(CN(C)C[C@@H]2OCCCC[C@@H](C)Oc3ccc(NC(=O)Nc4c(C)noc4C)cc3C(=O)N([C@@H](C)CO)C[C@H]2C)cc1	nt	nt	nt	nt	i	nt
COc1ccc2nc(NC(=O)c3ccccc3F)sc2c1	i	i	i	i	63	i
Cc1cc(C)n(S(=O)(=O)c2ccc(Cl)cc2)n1	i	i	i	i	i	i
C[C@H](CO)N1C[C@H](C)[C@H](CN(C)S(=O)(=O)c2ccc(F)cc2)Oc2c(NS(=O)(=O)c3cn(C)cn3)cccc2C1=O	nt	nt	nt	nt	i	nt
COc1cc(C(=O)Nc2cc(C)ccn2)ccc1OCC(=O)N1CCOCC1	93	i	i	i	i	i
C[C@@H]1CCCCO[C@@H](CN(C)S(=O)(=O)c2cccs2)[C@H](C)CN([C@H](C)CO)C(=O)c2cc(NC(=O)Nc3ccccc3)ccc2O1	nt	nt	nt	nt	i	nt
C[C@H]1CN([C@@H](C)CO)C(=O)c2cccc(NC(=O)NC3CCCCC3)c2O[C@H]1CN(C)Cc1ccc2c(c1)OCO2	nt	nt	nt	nt	i	nt
COCCn1c(C)cc(C(=O)COC(=O)c2ccc[nH]c2=O)c1C	71	i	i	i	i	i
O=C(c1ccc(S(=O)(=O)Cc2ccccc2Cl)c([N+](=O)[O-])c1)N1CCN(c2ccccn2)CC1	69	i	i	i	i	i
CC(C)OC(=O)c1ccc(NCc2cc(O)ccc2O)cc1	101.1	i	i	i	nt	71.8
CCOC(=O)c1ccc(NC(=S)P(=O)(c2ccccc2)c2ccccc2)cc1	71	i	i	i	i	i
COc1ccc([C@@H]2[C@@H]3C(=O)N(C(C)(C)C)C(=O)[C@@H]3[C@]3(Cc4ccccc4)C(=O)N(c4ccc(Br)cc4)C(=O)N23)cc1	i	-83.4	i	i	nt	71.1
O=C(C1CCCN(S(=O)(=O)c2cccc3nsnc23)C1)N1CC=C(c2ccccc2)CC1 (stereo not drawn)	51	i	i	i	nt	i
OCc1cn(-c2ccccc2)nc1-c1ccc(-c2nn(-c3ccccc3)cc2CO)cc1	51.7	i	i	i	i	i
CC(C)Cn1c(N)c(C(=O)COC(=O)CC23CC4CC(CC(C4)C2)C3)c(=O)n(C)c1=O	73	i	i	i	nt	i
COc1ccc(C(=O)c2sc(Nc3ccccc3)nc2N)cc1	i	i	i	i	i	i
O=S(=O)(Nc1cc(Sc2ncn[nH]2)c(O)c2ccccc12)c1ccccc1	95	i	i	i	97	79
Cc1ccc(Cc2c(C)c(C#N)c3[nH]c4ccccc4n3c2=O)cc1	61	i	i	i	i	i
N=c1c(S(=O)(=O)c2ccc(Br)cc2)cc2c(=O)n3ccccc3nc2n1Cc1ccccc1	i	i	i	i	i	i
COc1ccc(S(=O)(=O)Nc2ccc3c(c2)OCCO3)cc1OC	55	i	i	i	i	i
SMILES	TWEAK Fn14 block	KKLEB tox	hiPSC survival	HIF-2a inh	LGR2 antag	CF NFkB inh
COc1ccc(/C=N/Nc2nccnc2Cl)cc1	60	i	i	i	nt	i
COc1ccc(CN(C)C[C@@H]2OCCCC[C@H](C)Oc3ccc(NC(=O)CCC(F)(F)F)cc3C(=O)N([C@@H](C)CO)C[C@H]2C)cc1	nt	nt	nt	nt	i	nt
N/C(=N\OC(=O)/C=C/c1ccc(Br)cc1)c1ccccn1	66	i	i	i	?	i
C[C@H](CO)N1C[C@H](C)[C@H](CN(C)C(=O)Nc2ccc3c(c2)OCO3)Oc2ccc(NC(=O)CCN3CCOCC3)cc2C1=O	nt	nt	nt	nt	i	nt
O=C(C1CCC1)N1CC2(C1)[C@H](c1ccccc1)[C@@H](CO)N2Cc1ccc(Cl)cc1	nt	nt	nt	nt	i	nt
Cc1noc(C)c1S(=O)(=O)Nc1cccc2c1O[C@H](CN(C)S(=O)(=O)c1ccccc1)[C@H](C)CN([C@H](C)CO)C2=O	nt	nt	nt	nt	i	nt
